These results are taken from PubChem BioAssay (NCATS).

Records with an inconclusive call do not appear. The source made the active and inactive calls. Unless noted, calls follow the shape of the dose curve; as a rule, active = well fitted curve in the direction sought with a large enough effect; inconclusive = small, poorly fitted or top-dose-only effect, or another doubt; inactive = no such curve, though single readings can be large; an effect the other way counts as inactive or inconclusive.

In assay [1] the target is Lysosomal acid glucosylceramidase (Homo sapiens) (UniProt P04062). The experiment in a line: Glucocerebrosidase-p2 (AID 348; in the data active = potency below about 10 µM; also: potency is read from the fitted curve at half-maximal effect). To be noted: purified GBA, blue fluorogenic substrate, 40 min. The procedure, abridged: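 Compounds titrated from 0.6 nM upwards against 0.2 nM enzyme in pH 5.9 citric acid/KH2PO4, taurocholate, tween-20; blue fluorogenic substrate 80 uM, 40 min room temperature, stopped and read Ex 365/Em 440 for AC50.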

A short description of assay [2]: AP1 Signaling Pathway (AID 357; active = well fitted curve in either direction with a large enough effect, not every such curve was filed as active; also: % is scaled to controls: 0 for no effect and ±100 for the full control effect). To be noted: ME-180 AP-1-bla reporter, EGF-induced, beta-lactamase ratio, 5 h; at 7.69 µM (top of the series) unless noted. Summed up:
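AP-1-bla ME-180 cells with beta-lactamase reporter under AP-1 response element, stimulated with EC50 EGF; compounds titrated, 5 hours at 37 degrees Celsius. CCF4 read at 460/530 nm ratio; positive and negative modulators judged by AC50.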

The nature of assay [3]: Stat Signaling Pathway (AID 446; active = well fitted curve in either direction with a large enough effect, not every such curve was filed as active;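 also: ME-180 cervical cancer cells given 40 pM IL-6 alongside compound; SIE-controlled beta-lactamase reporter measured as 460/530 nm FRET emission ratio; % is scaled to controls: 0 for no effect and ±100 for the full control effect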). The note with it: ME-180 SIE beta-lactamase reporter, IL-6 stimulated, 5 h; at 7.69 µM (top of the series) unless noted. The procedure, abridged:
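Screening format detects activators and inhibitors alike: ME-180 SIE-bla cells stimulated at 40 pM IL-6 for 5 hrs with compound, then dual-emission beta-lactamase read at 405 nm excitation.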

Assay [4] deals with Glucocorticoid receptor (Homo sapiens) (UniProt P04150). Kind of assay: GR-GFP Redistribution (AID 450;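 active = compounds whose dose series gives a full or clear partial fitted curve of increased nuclear translocation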; also: potency is read from the fitted curve at half-maximal effect). The note with it: U2OS GR-GFP nuclear translocation, laser cytometry, 2 h.
Assay [5] shares this target. Kind of assay: GR-EFC Redistribution (AID 451; calls by dose curve; also: potency is read from the fitted curve at half-maximal effect). To be noted: CHO-K1 GR-EFC translocation, beta-gal luminescence, 2 h. The procedure, abridged:
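Translocation of GR-ED fusion to nuclear EA restores b-gal, read by luminescence after 1 h room-temperature detection. Engineered CHO-K1 biosensor cells, 1,000/well, exposed 2 h at 37 C to titrations up to 46 uM final.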

Assay [6] addresses Mitogen-activated protein kinase 10 (Mus musculus) (UniProt Q61831). Kind of assay: JNK3 AlphaScreen Assay (AID 530; active = well fitted curve in either direction with a large enough effect, not every such curve was filed as active;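 also: kinase came from lysate of stimulated human HepG2 cells; signal reports phosphorylation of biotinylated GST-cJun 1-79 at Ser73 with 10 µM ATP; % is scaled to controls: 0 for no effect and ±100 for the full control effect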). The note with it: JNK3 lysate, c-Jun phosphorylation; series mostly up to 57.1 µM. The procedure, abridged:
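Room-temperature AlphaScreen kinase assay; pre-activated HepG2 lysate as JNK3 source, biotin-GST-cJun(1-79) substrate, 10 uM ATP, compound 15 min preincubation.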
Background: Bead proximity is the source of the signal in Alpha formats.

Assay [7] concerns the target 3',5'-cyclic-AMP phosphodiesterase 4B (Homo sapiens) (UniProt Q07343). Kind of assay: qHTS Assay for Inhibitors of PDE-IV (AID 607; active = well fitted activation curve with a large enough effect in the main read-out, with a control signal flat, not every such curve was filed as active; also: % of control where 0% means no effect). The note with it: HEK293 ACTOne CNG channel cells, membrane potential fluorescence; series mostly up to 22.9 µM. Summed up:
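The readout is membrane depolarisation from a cAMP-sensing CNG channel, detected with a potential dye at ex 535/em 590. Cells were HEK293-derived (endogenous PDE-IV) at 1000 cells/well, titrated up to 22.9 uM final.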

The target in assay [8] is Cytochrome P450 3A4 (Homo sapiens) (UniProt P08684). The experiment in a line: qHTS Assay for Activators of Cytochrome P450 3A4 (AID 885). Also: nearly all actives have a fitted effect of over 65% in size. To be noted: recombinant CYP3A4, Luciferin-PPXE luminescence, 60 min; series mostly up to 57.1 µM. Summed up:
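Steps: enzyme/substrate mix dispensed; compound added, 10 min RT; NADPH regeneration solution added, 60 min RT; luciferin detection buffer stops reaction; 20 min later luminescence measured.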
(qHTS replaces the single test concentration by a dilution series.)

A short description of assay [9]: qHTS Assay for Lipid Storage Modulators (AID 1519; calls by dose curve). The note with it: Drosophila S3 cells, BODIPY lipid droplet/cell ratio, laser cytometry, cells loaded with oleic acid; for activity change, negative = inhibition: at 57.5 µM (top of the series). The procedure, abridged:
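Cells seeded at 5,000 per well were treated with compounds over a concentration series and loaded with oleic acid (400 uM, as added). Lipid droplet fluorescence (488 nm excitation, 500-530 nm channel) was read by laser-scanning cytometry and normalized to 20 uM Triacsin C.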

Assay [10] addresses Dual specificity protein kinase CLK4 (Homo sapiens) (UniProt Q9HAZ1). Kind of assay: qHTS Assay for Inhibitors of CDC-like Kinase 4 (ADP-Glo Assay) (AID 1771). Also: nearly all actives have a fitted effect of over 70% in size. Also: potency is read from the fitted curve at half-maximal effect. To be noted: recombinant CLK4, ADP-Glo luminescence; series mostly up to 80 µM. Summed up: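 Kinase reaction: Clk4 at 25 nM, RS repeat peptide substrate at 100 uM, ATP at 1 uM, 1 hr, room temperature. Product ADP detected as luciferase signal via ADP-Glo.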

Assay [11] shares this target. The experiment in a line: qHTS Assay for Inhibitors of CDC-like Kinase 4 (ADP-FP Assay) (AID 1795). Also: nearly all actives have a fitted effect of over 60% in size. Also: potency is read from the fitted curve at half-maximal effect. To be noted: Transcreener ADP fluorescence polarization; series mostly up to 50 µM. Summed up:
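Recombinant human Clk4 (6.25 nM) phosphorylated RS repeat peptide (100 uM) with 1 uM ATP in Tris pH 7.5/MgCl2/EGTA/DTT/Triton buffer for one hour. ADP was quantified by Transcreener competitive fluorescence polarization against an ADP calibration curve.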

The target in assay [12] is Ubiquitin carboxyl-terminal hydrolase 1 (Homo sapiens) (UniProt O94782). The experiment in a line: Inhibitors of USP1/UAF1: Pilot qHTS (AID 504865). Also: nearly all actives have a fitted effect of over 35% in size. Also: potency is read from the fitted curve at half-maximal effect. The note with it: purified USP1/UAF1, Ub-rhodamine cleavage fluorescence; series mostly up to 54.9 µM. The procedure, abridged: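 USP1/UAF1 complex (1nM) preincubated with compound 15 min at room temperature, then Ub-Rho substrate (150nM final) added. Fluorescence read kinetically at 480/540 nm, 6 reads every 60 seconds. Buffer: 50mM HEPES pH 7.8, 0.5mM EDTA, 0.1 mg/ml BSA, 1mM TCEP, 0.01% Tween-20.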

Assay [13] is described as follows: Primary qHTS for small molecule stabilizers of the endoplasmic reticulum resident proteome: Secreted ER Calcium Modulated Protein (SERCaMP) assay (AID 1508630). Also: % is scaled to controls: 0 for no effect and ±100 for the full control effect. To be noted: SH-SY5Y GLuc-SERCaMP (Gaussia luciferase released on ER calcium loss) secretion, thapsigargin, luminescence; series mostly up to 38.4 µM. The procedure, abridged:
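GLuc-SERCaMP-expressing SH-SY5Y cells, pretreated 16 h with compound, are challenged with thapsigargin to empty ER calcium stores; after 4 h, coelenterazine is added directly to the medium and luminescence is imaged.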

The target of assay [14] is Cytochrome P450 1A2 (Homo sapiens) (UniProt P05177). Kind of assay: p450-cyp1a2 (AID 410; calls by dose curve; also: potency is read from the fitted curve at half-maximal effect). To be noted: recombinant CYP1A2, luciferin-ME demethylation, luminescence; series mostly up to 57 µM. Summed up:
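Inhibition was calculated relative to 57 uM furafylline (full inhibition). The reaction used human CYP1A2 at 20nM with Luciferin-ME at its Km, 100uM, driven by an NADPH-regenerating system for 60 min at room temperature.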

Assay [15] in a line: NFAT Signaling Pathway (AID 444; active = well fitted curve in either direction with a large enough effect, not every such curve was filed as active). The note with it: Jurkat NFAT-bla M1, carbachol, beta-lactamase ratio, 5 h; at 7.69 µM (top of the series) unless noted. Summed up: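 Read-out: CCF4 FRET ratio (460 nm/530 nm) after 1 h RT dye loading, used for %activity and AC50 from titration series. Cells: Jurkat NFAT-β-lactamase/M1 line, treated with compound plus 1 uM carbachol for 5 h, 37 °C.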

Assay [16] addresses Cytochrome P450 3A4 (Homo sapiens) (UniProt P08684). The experiment in a line: qHTS Assay for Inhibitors and Substrates of Cytochrome P450 3A4 (AID 884). Also: potency is read from the fitted curve at half-maximal effect; nearly all actives have a fitted effect of over 50% in size. The note with it: recombinant CYP3A4, Luciferin-PPXE luminescence; series mostly up to 57.1 µM. Summed up: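 20 nM human CYP3A4 with 25 uM Luciferin-PPXE (at KM) in 200 mM KPO4, preincubated 10 min with compound; NADPH regeneration started a 60 min RT reaction. Luciferin detected by luminescence, normalized to 57 uM ketoconazole as full inhibition.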

The target of assay [17] is Cytochrome P450 2C19 (Homo sapiens) (UniProt P33261). The experiment in a line: qHTS Assay for Inhibitors and Substrates of Cytochrome P450 2C19 (AID 899). Also: potency is read from the fitted curve at half-maximal effect; nearly all actives have a fitted effect of over 60% in size. To be noted: recombinant CYP2C19, luciferin-H EGE luminescence; series mostly up to 57.1 µM. Summed up: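 5nM enzyme + 10uM Luciferin-H EGE (=KM), 50mM KPO4; cpd pin-transferred, 10 min 37C; NADPH regen, 60 min 37C; stopped w/ luciferin detection reagent, 20 min; luminescence. Normalized to 57uM ketoconazole (AC100).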

[18] abbreviates: measured here: cell count channel max response.
[19] abbreviates: measured here: lipid channel max response.

Sequence of Ubiquitin carboxyl-terminal hydrolase 1 (Homo sapiens) (O94782 whole entry, looked up): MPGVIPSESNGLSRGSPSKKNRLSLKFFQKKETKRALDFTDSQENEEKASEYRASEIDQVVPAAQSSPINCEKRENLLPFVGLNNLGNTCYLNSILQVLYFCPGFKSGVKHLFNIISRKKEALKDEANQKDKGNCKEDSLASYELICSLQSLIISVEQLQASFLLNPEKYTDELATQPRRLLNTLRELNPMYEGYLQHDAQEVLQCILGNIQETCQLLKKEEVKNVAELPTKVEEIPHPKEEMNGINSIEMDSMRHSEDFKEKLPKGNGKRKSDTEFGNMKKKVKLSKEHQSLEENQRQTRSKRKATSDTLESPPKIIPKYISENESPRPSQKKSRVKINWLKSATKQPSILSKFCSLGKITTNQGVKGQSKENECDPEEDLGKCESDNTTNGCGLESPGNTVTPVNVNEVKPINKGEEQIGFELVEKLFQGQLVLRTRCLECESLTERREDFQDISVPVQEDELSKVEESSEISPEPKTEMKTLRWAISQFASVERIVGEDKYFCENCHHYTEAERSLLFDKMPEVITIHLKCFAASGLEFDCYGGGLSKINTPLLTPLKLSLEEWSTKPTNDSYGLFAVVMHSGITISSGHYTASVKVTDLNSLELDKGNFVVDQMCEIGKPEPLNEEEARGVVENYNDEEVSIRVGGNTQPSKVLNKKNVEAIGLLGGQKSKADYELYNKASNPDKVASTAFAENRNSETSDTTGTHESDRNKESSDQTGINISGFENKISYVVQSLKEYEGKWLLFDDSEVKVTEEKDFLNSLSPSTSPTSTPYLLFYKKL
Sequence of Dual specificity protein kinase CLK4 (Homo sapiens) (Q9HAZ1 whole entry, looked up): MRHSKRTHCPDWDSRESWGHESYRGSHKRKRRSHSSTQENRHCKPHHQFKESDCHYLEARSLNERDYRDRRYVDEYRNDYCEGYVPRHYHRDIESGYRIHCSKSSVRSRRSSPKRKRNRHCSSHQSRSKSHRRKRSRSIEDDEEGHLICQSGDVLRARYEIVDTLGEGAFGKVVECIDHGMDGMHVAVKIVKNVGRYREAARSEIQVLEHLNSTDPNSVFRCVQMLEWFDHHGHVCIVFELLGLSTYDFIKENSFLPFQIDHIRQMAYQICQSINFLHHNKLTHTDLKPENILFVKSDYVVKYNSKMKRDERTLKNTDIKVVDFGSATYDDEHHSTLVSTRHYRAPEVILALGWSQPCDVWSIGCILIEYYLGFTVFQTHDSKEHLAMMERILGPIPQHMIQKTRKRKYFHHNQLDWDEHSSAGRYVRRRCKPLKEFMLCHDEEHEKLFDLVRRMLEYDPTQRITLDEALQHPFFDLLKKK
Sequence of Cytochrome P450 3A4 (Homo sapiens) (P08684 whole entry, looked up): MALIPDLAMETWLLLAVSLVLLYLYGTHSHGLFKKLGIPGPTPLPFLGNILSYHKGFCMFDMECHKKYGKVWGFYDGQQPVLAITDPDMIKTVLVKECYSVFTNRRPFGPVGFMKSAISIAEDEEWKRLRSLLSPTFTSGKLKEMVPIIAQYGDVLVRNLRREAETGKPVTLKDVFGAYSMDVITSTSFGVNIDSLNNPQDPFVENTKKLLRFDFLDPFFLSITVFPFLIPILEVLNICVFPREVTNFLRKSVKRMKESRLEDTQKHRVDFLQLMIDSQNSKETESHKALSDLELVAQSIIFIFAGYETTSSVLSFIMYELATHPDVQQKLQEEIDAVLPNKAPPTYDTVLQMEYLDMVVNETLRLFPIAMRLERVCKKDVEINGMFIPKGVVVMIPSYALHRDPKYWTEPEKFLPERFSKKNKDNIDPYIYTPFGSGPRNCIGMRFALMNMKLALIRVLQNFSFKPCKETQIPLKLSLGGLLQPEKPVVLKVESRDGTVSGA
Sequence of Lysosomal acid glucosylceramidase (Homo sapiens) (P04062 whole entry, looked up): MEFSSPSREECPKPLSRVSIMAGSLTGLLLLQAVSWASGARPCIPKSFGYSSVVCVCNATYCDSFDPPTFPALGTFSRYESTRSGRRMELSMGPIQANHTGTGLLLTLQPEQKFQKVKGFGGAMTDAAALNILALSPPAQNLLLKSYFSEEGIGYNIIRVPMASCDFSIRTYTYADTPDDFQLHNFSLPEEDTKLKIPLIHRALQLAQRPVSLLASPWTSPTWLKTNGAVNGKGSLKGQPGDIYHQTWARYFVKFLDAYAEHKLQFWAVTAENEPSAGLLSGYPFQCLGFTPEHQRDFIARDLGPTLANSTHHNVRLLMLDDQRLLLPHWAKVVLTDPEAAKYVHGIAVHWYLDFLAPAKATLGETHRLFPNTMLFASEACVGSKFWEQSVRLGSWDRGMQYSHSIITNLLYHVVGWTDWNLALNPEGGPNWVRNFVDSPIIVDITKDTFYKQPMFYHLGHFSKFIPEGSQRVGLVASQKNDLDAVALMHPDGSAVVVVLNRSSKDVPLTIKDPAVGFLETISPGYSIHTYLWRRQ
Sequence of Cytochrome P450 1A2 (Homo sapiens) (P05177 whole entry, looked up): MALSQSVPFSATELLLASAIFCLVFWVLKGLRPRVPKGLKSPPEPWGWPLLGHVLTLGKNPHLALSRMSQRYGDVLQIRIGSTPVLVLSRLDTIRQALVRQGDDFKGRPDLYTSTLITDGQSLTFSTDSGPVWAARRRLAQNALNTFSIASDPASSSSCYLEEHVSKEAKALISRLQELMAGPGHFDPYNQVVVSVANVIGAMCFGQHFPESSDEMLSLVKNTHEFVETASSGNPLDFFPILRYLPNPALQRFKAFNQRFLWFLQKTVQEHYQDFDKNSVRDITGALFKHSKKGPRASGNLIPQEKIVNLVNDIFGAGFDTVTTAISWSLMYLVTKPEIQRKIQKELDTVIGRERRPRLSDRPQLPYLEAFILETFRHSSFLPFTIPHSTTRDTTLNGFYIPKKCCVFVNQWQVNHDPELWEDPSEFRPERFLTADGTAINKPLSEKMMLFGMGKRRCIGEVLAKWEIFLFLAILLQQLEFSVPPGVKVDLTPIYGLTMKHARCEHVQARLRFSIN
Sequence of Glucocorticoid receptor (Homo sapiens) (P04150 whole entry, looked up): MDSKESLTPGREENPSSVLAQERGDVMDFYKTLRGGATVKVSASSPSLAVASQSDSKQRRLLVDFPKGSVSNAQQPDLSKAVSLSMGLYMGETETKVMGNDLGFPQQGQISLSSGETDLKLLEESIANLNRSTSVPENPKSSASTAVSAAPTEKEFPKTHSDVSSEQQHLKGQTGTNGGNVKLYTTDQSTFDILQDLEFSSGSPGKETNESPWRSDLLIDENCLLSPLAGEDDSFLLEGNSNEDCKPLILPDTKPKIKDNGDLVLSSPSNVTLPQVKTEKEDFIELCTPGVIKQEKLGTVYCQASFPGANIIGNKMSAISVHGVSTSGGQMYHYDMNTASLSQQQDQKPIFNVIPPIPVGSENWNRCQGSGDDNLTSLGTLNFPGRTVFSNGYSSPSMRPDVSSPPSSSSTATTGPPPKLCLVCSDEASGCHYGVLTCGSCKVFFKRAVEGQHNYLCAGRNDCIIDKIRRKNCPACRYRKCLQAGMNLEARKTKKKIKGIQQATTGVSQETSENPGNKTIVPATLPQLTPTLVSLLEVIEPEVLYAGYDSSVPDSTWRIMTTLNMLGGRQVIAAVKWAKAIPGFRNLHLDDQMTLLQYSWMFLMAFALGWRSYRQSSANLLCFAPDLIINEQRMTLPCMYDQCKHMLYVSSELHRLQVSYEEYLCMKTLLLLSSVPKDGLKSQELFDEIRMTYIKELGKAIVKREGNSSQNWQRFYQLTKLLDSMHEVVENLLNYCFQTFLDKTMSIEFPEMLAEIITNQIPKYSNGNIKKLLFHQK
Sequence of 3',5'-cyclic-AMP phosphodiesterase 4B (Homo sapiens) (Q07343 whole entry, looked up): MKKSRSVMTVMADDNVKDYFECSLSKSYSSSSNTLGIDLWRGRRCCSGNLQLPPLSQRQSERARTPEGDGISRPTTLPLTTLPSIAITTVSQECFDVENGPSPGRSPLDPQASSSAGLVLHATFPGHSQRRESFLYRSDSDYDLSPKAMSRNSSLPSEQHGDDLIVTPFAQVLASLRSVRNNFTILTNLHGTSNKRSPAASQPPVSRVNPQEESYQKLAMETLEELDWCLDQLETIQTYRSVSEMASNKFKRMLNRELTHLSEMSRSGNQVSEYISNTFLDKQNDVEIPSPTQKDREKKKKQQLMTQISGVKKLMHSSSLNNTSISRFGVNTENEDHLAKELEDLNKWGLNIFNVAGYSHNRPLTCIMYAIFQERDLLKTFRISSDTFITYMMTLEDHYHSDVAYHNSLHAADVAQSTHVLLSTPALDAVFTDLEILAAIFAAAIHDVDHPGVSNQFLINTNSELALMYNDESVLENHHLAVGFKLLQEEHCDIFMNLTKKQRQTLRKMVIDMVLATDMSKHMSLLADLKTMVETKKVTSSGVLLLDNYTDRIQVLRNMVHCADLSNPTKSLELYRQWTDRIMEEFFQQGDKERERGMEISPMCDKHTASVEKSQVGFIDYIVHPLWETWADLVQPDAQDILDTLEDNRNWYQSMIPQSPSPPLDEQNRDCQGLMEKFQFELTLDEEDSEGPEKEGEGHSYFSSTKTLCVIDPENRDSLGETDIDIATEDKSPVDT
Sequence of Cytochrome P450 2C19 (Homo sapiens) (P33261 whole entry, looked up): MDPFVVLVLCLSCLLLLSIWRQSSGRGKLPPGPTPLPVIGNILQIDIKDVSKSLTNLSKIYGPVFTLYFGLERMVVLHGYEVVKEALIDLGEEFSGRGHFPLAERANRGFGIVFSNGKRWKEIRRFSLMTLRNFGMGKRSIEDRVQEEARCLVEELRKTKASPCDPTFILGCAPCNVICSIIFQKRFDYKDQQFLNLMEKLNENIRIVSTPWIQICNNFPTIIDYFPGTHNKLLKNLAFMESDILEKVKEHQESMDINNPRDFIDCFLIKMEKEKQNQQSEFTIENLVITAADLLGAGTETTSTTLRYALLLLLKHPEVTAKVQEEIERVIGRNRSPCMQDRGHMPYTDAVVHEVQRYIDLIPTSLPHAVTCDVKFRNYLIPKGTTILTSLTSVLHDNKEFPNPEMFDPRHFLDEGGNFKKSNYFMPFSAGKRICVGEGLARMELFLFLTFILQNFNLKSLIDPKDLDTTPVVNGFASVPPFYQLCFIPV

As to `CS(=O)(=O)Nc1cccc(-c2ccc3ncnc(N4CCNCC4)c3c2)c1`, the Potency in assay [1] is > 11.4 µM (inactive); in assay [4] it was > 46 µM (inactive); in assay [5] it was > 46 µM (inactive); in assay [10] it was 15.8 µM (active); in [11], 5.01 µM (active). In addition, the figures for the activity change, negative = inhibition in assay [2] and in assay [9] were -1.37% (inactive) and 5.65% (inactive), respectively. In addition, the activity, negative = inhibition in assay [3] was -16.8% (inactive). Further, the compound was called inactive in [6]. The Potency result in assay [7], in assay [8], in assay [12] and in [13] was “inactive” each time. For the same compound, the max response in [9] (setting [18]) worked out at 18.2%; in [9] (setting [19]), 22.6%.

`COc1cccc(Nc2ncc3nc(-c4cn(C)c5ccccc45)c(=O)n(CCC#N)c3n2)c1`: the Potency in assay [1] is > 11.4 µM (inactive); in [14], 20 µM (active); in assay [4] it was > 9.22 µM (inactive); in assay [5] it was > 46 µM (inactive). The results for the activity change, negative = inhibition in assay [2], in assay [15] and in assay [9] were -25.6% (inactive), -5.99% (inactive) and 2.44% (inactive), respectively. Also, the activity, negative = inhibition in assay [3] was -9.25% (inactive). The compound was called inactive in [6]. For the same compound, the Potency result in assay [7], in assay [8], in assay [11], in [12] and in [13] was “inactive” in each case. The max response in [9] (setting [18]) amounted to 27%; in assay [9] (setting [19]), 27.4%.

Consider `Cc1nc2cnc(OCc3ccccc3)nc2n(C)c1=O`, for which the results for the activity change, negative = inhibition in assay [2], in assay [15] and in [9] were -10% (inactive), -3.24% (inactive) and 7.08% (inactive), respectively. Besides, in [3], the activity, negative = inhibition is -5.11% (inactive). The Potency in assay [4] is > 9.22 µM (inactive); in assay [5], > 46 µM (inactive). Moreover, the outcome in [6] was inactive. Further, the Potency entry in [7], in assay [10], in assay [11] and in assay [13] was “inactive” each time. Also, the values for the max response in assay [9] (setting [18]) and in [9] (setting [19]) were 13.5% and 17.9%, respectively.

Regarding `FC(F)(F)c1ccccc1-c1nc(NCCN2CCOCC2)c2ccccc2n1`, the results for the activity change, negative = inhibition in assay [2], in assay [15] and in assay [9] were -6.06% (inactive), 6.4% (inactive) and 4.77% (inactive), respectively. The activity, negative = inhibition in [3] is 3.19% (inactive). The Potency in assay [4] was > 46 µM (inactive); in [5] it was > 46 µM (inactive); in [16], 7.94 µM (active). In addition, in assay [6], the outcome was inactive. Moreover, the Potency entry in assay [7], in assay [8], in assay [10], in assay [11], in assay [12] and in assay [13] was “inactive” throughout. For the same compound, the max response came out at 18.8% in [9] (setting [18]) and 21.5% in [9] (setting [19]).

Turning to `COc1ccccc1-c1cc(NCc2ccccc2)ncn1`, the Potency in assay [1] is > 11.4 µM (inactive); in assay [14] it was 2.51 µM (active); in [4] it was > 46 µM (inactive); in [5] it was > 46 µM (inactive); in assay [17] it was 7.94 µM (active); in assay [12], 22.4 µM (active). The activity change, negative = inhibition is 3.71% (inactive) in assay [2], -5.25% (inactive) in assay [15] and 2.28% (inactive) in assay [9]. The activity, negative = inhibition in [3] is 2.32% (inactive). Moreover, in assay [6], the compound was classed as inactive. The max response in assay [9] (setting [18]) came out at 10.9%; in assay [9] (setting [19]), 10.5%. In addition, the Potency entry in assay [11] and in assay [13] was “inactive” throughout.

As for `Cc1noc(C)c1-c1cc(NCc2cccnc2)ncn1`, the Potency in assay [1] is > 11.4 µM (inactive); in [14], 1 µM (active); in [4] it was > 46 µM (inactive); in assay [5] it was > 46 µM (inactive); in assay [10], 22.4 µM (active). Moreover, the activity change, negative = inhibition is 2.04% (inactive) in assay [2], -0.73% (inactive) in assay [15] and 2.28% (inactive) in assay [9]. For the same compound, the activity, negative = inhibition in [3] is 8.46% (inactive). Besides, the outcome in [6] was inactive. For the same compound, the Potency entry in [7], in assay [12] and in assay [13] was “inactive” in each case. Also, the max response in [9] (setting [18]) worked out at 5.59%; in assay [9] (setting [19]) it was 6.22%.
